This is one part of a sample in which hits are shown more often than they occur.
Pf Dd2 growth: blocks in vitro growth of P. falciparum Dd2. P. falciparum Dd2 growth, SYBR Green, 72 h. Potency, µM (titrated, usually from 28.9 µM), inactives show at the highest dose activity, negative = inhibition, usual class: inhibitors. 4.3% of 120,000 active; active = well fitted inhibition curve with a large enough effect;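 note: plate controls were DMSO vehicle for no effect and reference drug for full effect; nearly all actives have a fitted effect of over 65% in size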
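Infected erythrocytes (Dd2, 0.3% parasitemia, 2.5% hematocrit final) are added to compound in RPMI-1640/Albumax II medium, grown 72 h at 37C in low oxygen, then lysed with saponin/Triton-X containing SYBR Green and read by fluorescence.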
* = called active by the depositor; i = inactive; [ ] = dose if it differs, or a comment. Potency is the fitted concentration of half-maximal effect.

SMILES	Pf Dd2 growth
CC1CCN(C(=O)CN2C(=O)NC3(CCC(C(C)(C)C)CC3)C2=O)CC1 (stereo not drawn)	-3%
O=C(O)COc1ccc(-c2nccc3c2C(=O)N(Cc2c[nH]c4ccccc24)CC(COc2ccccc2)O3)cc1 (stereo not drawn)	i
CC(C)C1=NOC2(CCN(C(=O)c3ccc4c(c3)OCO4)C2)C1 (stereo not drawn)	14%
Cc1ccc(C(=O)NC2CCN(c3cnn(CC4CC4)c(=O)c3)CC2)cc1C	i
CC(C)N1CCN(CCN2CC3(CCN(C(=O)CCN)CC3)OC2=O)CC1	12%
CC(C)(Oc1nn(CC2CCOCC2)c2ccccc12)C(=O)NC1CCOCC1	-8%[44.1 µM]
COc1ccccc1OCc1nc2c(n1Cc1ccccc1)C(=O)N(CC1CC1)CCN2	i
COCCN1Cc2ccc(NCc3ccccc3)nc2C(C)(C(=O)NCc2ccccc2)C1 (stereo not drawn)	-26%
COC(=O)[C@H]1CCCN1C(=O)[C@@H]1[C@@H](NC(=O)Nc2ccc(F)cc2F)CCN1C(=O)c1cccn1C	7%
CCCC1(CO)CCCN(Cc2cn3ccc(C)cc3n2)C1 (stereo not drawn)	10µM*
Cc1ccc(C(=O)NC[C@H]2O[C@@H](CC(=O)N3CCc4ccccc43)[C@H](O)[C@@H]2O)cc1	i
CC(=O)c1cccc(NC(=O)Cn2c(-c3ccc(F)cc3)nc(C)c(CCO)c2=O)c1	-29%
Fc1cccc(-c2cnc(Nc3ccc(N4CCOCC4)cc3)c3c2CCO3)c1	i
O=C(c1ccoc1)N1C[C@H]2OC(=O)N(CCCN3CCOCC3)[C@H]2C1	-1%
COc1cccc(CN2CCCC3(C2)NC(=O)c2ccccc2O3)c1 (stereo not drawn)	16µM*
Cc1ccc2c(=O)cc(C(=O)Nc3sc4c(c3C(=O)NCc3ccco3)CCC4)oc2c1C	38%
O=C(Cc1cccc(Cl)c1)N1CCC(n2cc(-c3nc(-c4ccccc4)no3)nn2)C1 (stereo not drawn)	138%
CC1=C[C@@H](CNS(=O)(=O)c2ccccc2)[C@H](C(C)C)C[C@H]1CC(=O)NCc1ccccn1	i
Cn1nc(C(=O)N2CCCCCCNC(=O)[C@@H]3CCCC[C@@H]32)c2ccccc21	2.2µM*
CC(C)C1c2nccn2CCCN1C(=O)CCn1cccn1 (stereo not drawn)	-15%
O=C1CCN(S(=O)(=O)c2ccccc2)CCCN(Cc2ccc3cc[nH]c3c2)CCN1	5µM*
CC(C)NC(=O)N1Cc2ccccc2OC2(CCN(C(=O)c3ccc4[nH]ccc4c3)CC2)C1	10µM*
COc1ccc(S(=O)(=O)c2c(Nc3ccc(C)cc3C)sc(C(=O)c3ccc(F)cc3)c2N)cc1	11µM*
O=C(Nc1ccc2c(c1)CN(Cc1ccc(Cl)cc1)C(=O)CO2)c1ccc(F)cc1F	i
Cc1nc2c(-c3ccc(F)cc3)c(C)nn2c(C)c1CCC(=O)NCc1ccc(F)cc1	41%
SMILES	Pf Dd2 growth
COc1ccc(C(=O)N2CCC(c3noc(-c4cccnc4)n3)C2)cn1 (stereo not drawn)	18%[5.79 µM]
COc1ccc(NC(=O)N2CC(c3nnc(-c4ccncc4)o3)C3(CCOCC3)C2)cc1 (stereo not drawn)	-23%
CCc1ccc(C(=O)N2CCCC(c3noc(-c4cc5c(=O)[nH]c(C)cn5n4)n3)C2)cc1 (stereo not drawn)	0.89µM*
O=C(c1ccc(Cl)cc1)N1CCN(c2cc(-c3ccc(Cl)cc3)[nH]n2)CC1	i
Cn1c(=O)c2c(c3ccccc31)OC(=O)CC2c1cccc(Cl)c1 (stereo not drawn)	23%
C[C@H]1CCCN1C(=O)c1nnc(COc2cccc(C(F)(F)F)c2)n1-c1cccnc1	i
CCC1CCCCN1CCCNC(=O)c1ccc2c(c1)N(Cc1ccc(Cl)cc1)C(=O)c1ccccc1S2(=O)=O (stereo not drawn)	4µM*
Cc1cccc(-n2c(SCC(=O)Nc3ccccc3Cl)nc3n[nH]c(C)c3c2=N)c1	i
COc1cc(=O)n2c(c1C(=O)Nc1cc(C)ccc1F)CCCC2	3%
O=C(NCc1ccccc1)c1cn(C2CN(C(=O)Nc3ccc4c(c3)OCCO4)C2)nn1	i
CCn1cc(S(=O)(=O)N2CCCCCCN(C)C(=O)[C@@H]3CCC[C@@H]32)cn1	-17%
O=C(NC1CC1)[C@H]1CN2CCC1C[C@@H]2Cn1cc(CCO)nn1 (stereo partly drawn)	7%[44.1 µM]
O=c1c2nc(-c3ccsc3)ccc2ncn1Cc1ccccc1	i
CCNC(=O)c1c(NC(=O)COc2ccc(F)cc2)sc2c1CCCC2	-2%
COc1ccc(N2CCN(C3CCCN(C(=O)C(C)(C)N)C3)CC2)cc1 (stereo not drawn)	4%
CNC(=O)Cn1nc(C2CCN(C(=O)c3ccc(F)cc3)CC2)c2c1CCOC2	17%[5.79 µM]
COc1ccc(C(=O)Nc2nc3c(s2)C[C@@H]2[C@](C)(CO)[C@H](O)CC[C@@]2(C)[C@@H]3CC(=O)NCCNC(C)=O)cc1	i
CC(C)n1cc(C(=O)N2CC[C@H](N3CCOCC3)[C@H](CCC(=O)O)C2)cn1	13%
CC1Oc2ccc(NC(=O)Nc3ccccc3)cc2CN(Cc2ccccc2)C1=O (stereo not drawn)	i
O=C(CC[C@H]1NC(=O)c2ccccc2NC1=O)NCCc1ccccn1	-14%
Cc1ccc(N2CCN(C(=O)c3cc4n(n3)CC(c3ccc(Cl)cc3)OC4)CC2)c(C)c1 (stereo not drawn)	i
CN(Cc1ccccc1CN1CCCC1)c1nccc(-c2ccccn2)n1	3.5µM*
O=C(CCCCCn1c(=O)[nH]c2ccccc2c1=O)NCc1ccccc1	10µM*
Cc1nc(C)c(C(=O)N2CCC(N3C(=O)C4(CCCCC4)C3c3ccccc3)CC2)s1 (stereo not drawn)	13µM*
CCC1Oc2ccc(NC(=O)c3ccc(C#N)cc3)cc2CN(Cc2ccccc2F)C1=O (stereo not drawn)	-16%
